Assay results published in PubChem BioAssay.
Active and inactive are the calls of the source.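 How the source made its calls: active means Her2 level under about 52% in both replicate screens, with viability over 70% of control (limit read from the data); inconclusive means Her2 under the limit in one screen only, or viability under 70%; inactive means Her2 level above the set limit.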

Tested on: not listed separately
Test: reducers of endogenous Her2 protein level, primary screen, SKBR3 breast tumor cells, AlphaScreen, ATP viability (AID 461);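 on viability: percent of carrier control wells set as 100% viability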
Conditions: 18-24 h, measured here: SKBR3 viability, ATP luminescence, at 10 µM
Work on CC(C)(C)Cc1nc(-c2ccccn2)no1 yielded a viability of 95.5%.
CC1CCc2cc(F)cc3c(O)c(C(=O)NCC4CCCO4)c(=O)n1c23 (stereo not given) gave a viability of 93.5%.
With Cn1cnnc1SCC(=O)Nc1sc2c(c1C#N)CCCCC2 the viability was 86%.
Compound CCCCCOC(=O)C1=C(C)N(C)C(=O)NC1c1cc(Br)c(O)c(OC)c1 (stereo not given) has a viability of 114%.
For COC(=O)c1cnc2c(C(F)(F)F)cccc2c1OC, the viability was 104%.
In the case of O=C(COc1ccccc1)NCCSCc1ccco1, the viability is reported as 109%.
CCOC(=O)C(NC(=O)c1ccc(OC)cc1)(N1CCOCC1)C(F)(F)F (stereo not given) showed a viability of 112%.
Compound Cc1ccc(S(=O)(=O)N2CCC(C(=O)N[C@@H](Cc3ccccc3)C(=O)O)CC2)cc1 has a viability of 104%.
Work on COC(=O)c1cc(OC)c(OCc2cc(C(=O)OC)oc2C)c(OC)c1 yielded a viability of 95%.
In the case of O=C(Nc1cccc(O)c1)c1ccccc1, the viability is reported as 93%.
Work on Cn1c(=O)c2c(nc(SCCCC#N)n2Cc2ccccc2F)n(C)c1=O yielded a viability of 79.5%.
Cc1cc(=O)oc2ccc(OCC(=O)N3CCC(C)CC3)cc12 showed a viability of 87%.
CC(C(=O)N1CCCCC1)n1ncn2cccc2c1=O (stereo not given) gave a viability of 93.5%.
In the case of O=C(Nc1ccccc1C(=O)NCC1CCCO1)c1ccco1 (stereo not given), the viability is reported as 110%.
In the case of Cc1cc(C)n(CC2CC(=O)N(c3ccc(Cl)c(Cl)c3)C2=O)n1 (stereo not given), the viability is reported as 112%.
Compound CC(=O)c1cn(CC(=O)NCc2ccc3c(c2)OCO3)c2ccccc12 has a viability of 102%.
In the case of Cc1ccc(S(=O)(=O)n2nc(OC(=O)c3ccco3)cc2N)cc1, the viability is reported as 92.5%.
Work on O=C(Cc1cccs1)Nc1ccccc1C(=O)O yielded a viability of 109%.
CC1CCN(S(=O)(=O)c2ccc3[nH]cc(C(=O)NCCN4CCOCC4)c(=O)c3c2)CC1 showed a viability of 108%.
CC(C)(C)NC(=O)NC(=O)COc1ccccc1C#N showed a viability of 104%.
COc1ccccc1NC(=O)C1=C(C)Nc2ncnn2C1c1ccc(C)o1 (stereo not given) gave a viability of 87.5%.
Compound COc1cccc(NC(=O)CSc2nnc(-c3cc(-c4ccccn4)nc4ccccc34)o2)c1 has a viability of 94.5%.
O=C(Nc1ccc2c(c1)nc1n2CCSC1)c1ccccc1 showed a viability of 97%.
For O=C(O)c1cc(/C=N\O)ccc1OCc1ccccc1, the viability was 114%.
With CC(=O)Nc1cccc(OCC(O)Cn2cnc3ccccc32)c1 (stereo not given) the viability was 128%.
For Cc1cc(/C=N/n2cnnc2)c(C)n1-c1ccc(Cl)cc1Cl, the viability was 99.5%.
Work on CC1CN(C(=O)CSc2nnc(-c3ccncc3)n2-c2ccccc2)CC(C)O1 (stereo not given) yielded a viability of 101%.
Work on CCn1cc(S(=O)(=O)CC(=O)Nc2ccc(OC)cc2)c2ccccc21 yielded a viability of 104%.
O=C(c1ccco1)N1CCN(S(=O)(=O)c2ccc(C3CCCCC3)cc2)CC1 showed a viability of 96%.
CC(C(=O)N1CCOCC1)N1c2cccc3cccc(c23)S1(=O)=O (stereo not given) gave a viability of 101%.
Work on CCOc1ccc(C2/C(=C(/O)c3ccc(OC)cc3)C(=O)C(=O)N2c2cc(C)on2)cc1OC (stereo not given) yielded a viability of 85%.
Compound COC(=O)c1cccc(S(=O)(=O)N2CCN(c3nc4ccccc4s3)CC2)c1 has a viability of 83%.
CSC1=C(C#N)C(c2ccc(Cl)cc2)C2=C(CC(C)(C)CC2=O)N1 (stereo not given) showed a viability of 102%.
CCOc1ccccc1NC(=O)CN(c1ccc(C)cc1)S(=O)(=O)c1c(C)noc1C gave a viability of 133%.
In the case of Cc1ccc(C2N(c3ccc(Cl)c(Cl)c3)C(=O)C3CCCN32)o1 (stereo not given), the viability is reported as 99%.
Compound Cc1ccc2[nH]cc(C(=O)CN3CCC4(CC3)OCCO4)c2c1 has a viability of 106%.
Compound O=S1(=O)CC(N2CCCCC2)C(N2CCCCC2)C1 (stereo not given) has a viability of 104%.
C=CCn1c(N)c(C(=O)NCCC2=CCCCC2)sc1=S gave a viability of 85.5%.
COc1cc(OC)cc(-n2nnnc2SCC(=O)N2CCCC2)c1 showed a viability of 87%.
In the case of Cc1cc2oc(=O)cc(CN3CCN(Cc4ccc5c(c4)OCO5)CC3)c2cc1C, the viability is reported as 96.5%.

Molecular target: Receptor tyrosine-protein kinase erbB-2 (Homo sapiens) (UniProt P04626)
Sequence (P04626 whole entry, looked up): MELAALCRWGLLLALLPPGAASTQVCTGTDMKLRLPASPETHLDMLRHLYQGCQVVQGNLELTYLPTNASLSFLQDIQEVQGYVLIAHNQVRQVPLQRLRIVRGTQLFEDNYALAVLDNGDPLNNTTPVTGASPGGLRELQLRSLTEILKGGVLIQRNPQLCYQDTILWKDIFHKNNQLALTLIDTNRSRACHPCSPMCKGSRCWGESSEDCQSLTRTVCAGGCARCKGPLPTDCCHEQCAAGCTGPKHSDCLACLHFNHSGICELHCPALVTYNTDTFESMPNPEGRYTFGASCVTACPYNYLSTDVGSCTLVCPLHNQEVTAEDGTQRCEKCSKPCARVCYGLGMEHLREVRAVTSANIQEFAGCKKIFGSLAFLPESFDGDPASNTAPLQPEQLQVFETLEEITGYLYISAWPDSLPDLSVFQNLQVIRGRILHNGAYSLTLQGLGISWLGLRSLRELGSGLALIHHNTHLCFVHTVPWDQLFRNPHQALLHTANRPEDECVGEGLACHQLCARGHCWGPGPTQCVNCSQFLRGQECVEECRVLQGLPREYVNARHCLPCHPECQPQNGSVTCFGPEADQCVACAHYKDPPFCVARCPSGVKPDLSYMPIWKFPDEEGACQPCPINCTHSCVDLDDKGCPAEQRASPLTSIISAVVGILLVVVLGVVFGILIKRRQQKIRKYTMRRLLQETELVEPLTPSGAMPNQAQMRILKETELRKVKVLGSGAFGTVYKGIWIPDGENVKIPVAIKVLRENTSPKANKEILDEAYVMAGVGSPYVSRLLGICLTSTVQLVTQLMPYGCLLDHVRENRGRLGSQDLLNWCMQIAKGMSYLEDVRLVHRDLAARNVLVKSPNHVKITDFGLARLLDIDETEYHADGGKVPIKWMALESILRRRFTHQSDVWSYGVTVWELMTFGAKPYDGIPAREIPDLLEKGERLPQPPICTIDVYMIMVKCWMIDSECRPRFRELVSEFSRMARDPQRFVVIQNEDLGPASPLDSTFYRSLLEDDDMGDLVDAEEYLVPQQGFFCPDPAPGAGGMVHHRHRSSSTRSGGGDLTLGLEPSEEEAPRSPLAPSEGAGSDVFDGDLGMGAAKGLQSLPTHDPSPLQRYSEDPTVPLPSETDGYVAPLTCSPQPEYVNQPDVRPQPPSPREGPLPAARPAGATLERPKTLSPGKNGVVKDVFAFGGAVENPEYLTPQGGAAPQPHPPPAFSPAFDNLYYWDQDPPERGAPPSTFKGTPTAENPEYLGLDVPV
Test: as above
Conditions: 18-24 h, at 10 µM, stronger effect = lower value
In the case of CC(C)(C)Cc1nc(-c2ccccn2)no1, the Her2 level is reported as 114% (inactive).
For CC1CCc2cc(F)cc3c(O)c(C(=O)NCC4CCCO4)c(=O)n1c23 (stereo not given), the Her2 level was 94% (inactive).
With Cn1cnnc1SCC(=O)Nc1sc2c(c1C#N)CCCCC2 the Her2 level was 102% (inactive).
In the case of CCCCCOC(=O)C1=C(C)N(C)C(=O)NC1c1cc(Br)c(O)c(OC)c1 (stereo not given), the Her2 level is reported as 106% (inactive).
With COC(=O)c1cnc2c(C(F)(F)F)cccc2c1OC the Her2 level was 106% (inactive).
For O=C(COc1ccccc1)NCCSCc1ccco1, the Her2 level was 98.5% (inactive).
With CCOC(=O)C(NC(=O)c1ccc(OC)cc1)(N1CCOCC1)C(F)(F)F (stereo not given) the Her2 level was 95.5% (inactive).
For Cc1ccc(S(=O)(=O)N2CCC(C(=O)N[C@@H](Cc3ccccc3)C(=O)O)CC2)cc1, the Her2 level was 174% (inactive).
With COC(=O)c1cc(OC)c(OCc2cc(C(=O)OC)oc2C)c(OC)c1 the Her2 level was 89.5% (inactive).
With O=C(Nc1cccc(O)c1)c1ccccc1 the Her2 level was 123% (inactive).
In the case of Cn1c(=O)c2c(nc(SCCCC#N)n2Cc2ccccc2F)n(C)c1=O, the Her2 level is reported as 84.5% (inactive).
In the case of Cc1cc(=O)oc2ccc(OCC(=O)N3CCC(C)CC3)cc12, the Her2 level is reported as 90% (inactive).
In the case of CC(C(=O)N1CCCCC1)n1ncn2cccc2c1=O (stereo not given), the Her2 level is reported as 93.5% (inactive).
For O=C(Nc1ccccc1C(=O)NCC1CCCO1)c1ccco1 (stereo not given), the Her2 level was 89% (inactive).
For Cc1cc(C)n(CC2CC(=O)N(c3ccc(Cl)c(Cl)c3)C2=O)n1 (stereo not given), the Her2 level was 96.5% (inactive).
With CC(=O)c1cn(CC(=O)NCc2ccc3c(c2)OCO3)c2ccccc12 the Her2 level was 93% (inactive).
In the case of Cc1ccc(S(=O)(=O)n2nc(OC(=O)c3ccco3)cc2N)cc1, the Her2 level is reported as 106% (inactive).
In the case of O=C(Cc1cccs1)Nc1ccccc1C(=O)O, the Her2 level is reported as 96.5% (inactive).
With CC1CCN(S(=O)(=O)c2ccc3[nH]cc(C(=O)NCCN4CCOCC4)c(=O)c3c2)CC1 the Her2 level was 104% (inactive).
For CC(C)(C)NC(=O)NC(=O)COc1ccccc1C#N, the Her2 level was 90.5% (inactive).
With COc1ccccc1NC(=O)C1=C(C)Nc2ncnn2C1c1ccc(C)o1 (stereo not given) the Her2 level was 99% (inactive).
In the case of COc1cccc(NC(=O)CSc2nnc(-c3cc(-c4ccccn4)nc4ccccc34)o2)c1, the Her2 level is reported as 85% (inactive).
With O=C(Nc1ccc2c(c1)nc1n2CCSC1)c1ccccc1 the Her2 level was 114% (inactive).
For O=C(O)c1cc(/C=N\O)ccc1OCc1ccccc1, the Her2 level was 106% (inactive).
For CC(=O)Nc1cccc(OCC(O)Cn2cnc3ccccc32)c1 (stereo not given), the Her2 level was 110% (inactive).
With Cc1cc(/C=N/n2cnnc2)c(C)n1-c1ccc(Cl)cc1Cl the Her2 level was 64.5% (inactive).
In the case of CC1CN(C(=O)CSc2nnc(-c3ccncc3)n2-c2ccccc2)CC(C)O1 (stereo not given), the Her2 level is reported as 112% (inactive).
For CCn1cc(S(=O)(=O)CC(=O)Nc2ccc(OC)cc2)c2ccccc21, the Her2 level was 88% (inactive).
In the case of O=C(c1ccco1)N1CCN(S(=O)(=O)c2ccc(C3CCCCC3)cc2)CC1, the Her2 level is reported as 97.5% (inactive).
In the case of CC(C(=O)N1CCOCC1)N1c2cccc3cccc(c23)S1(=O)=O (stereo not given), the Her2 level is reported as 91.5% (inactive).
For CCOc1ccc(C2/C(=C(/O)c3ccc(OC)cc3)C(=O)C(=O)N2c2cc(C)on2)cc1OC (stereo not given), the Her2 level was 144% (inactive).
In the case of COC(=O)c1cccc(S(=O)(=O)N2CCN(c3nc4ccccc4s3)CC2)c1, the Her2 level is reported as 92.5% (inactive).
In the case of CSC1=C(C#N)C(c2ccc(Cl)cc2)C2=C(CC(C)(C)CC2=O)N1 (stereo not given), the Her2 level is reported as 95% (inactive).
In the case of CCOc1ccccc1NC(=O)CN(c1ccc(C)cc1)S(=O)(=O)c1c(C)noc1C, the Her2 level is reported as 87% (inactive).
In the case of Cc1ccc(C2N(c3ccc(Cl)c(Cl)c3)C(=O)C3CCCN32)o1 (stereo not given), the Her2 level is reported as 82.5% (inactive).
In the case of Cc1ccc2[nH]cc(C(=O)CN3CCC4(CC3)OCCO4)c2c1, the Her2 level is reported as 90% (inactive).
In the case of O=S1(=O)CC(N2CCCCC2)C(N2CCCCC2)C1 (stereo not given), the Her2 level is reported as 91.5% (inactive).
For C=CCn1c(N)c(C(=O)NCCC2=CCCCC2)sc1=S, the Her2 level was 92.5% (inactive).
In the case of COc1cc(OC)cc(-n2nnnc2SCC(=O)N2CCCC2)c1, the Her2 level is reported as 79% (inactive).
With Cc1cc2oc(=O)cc(CN3CCN(Cc4ccc5c(c4)OCO5)CC3)c2cc1C the Her2 level was 91.5% (inactive).
